Inconclusive results are not listed. Where a call stands in place of a potency, no number is given. Activity calls are given as the source filed them. Unless noted, calls come from the whole dose curve; as a rule, active = well fitted activation curve with a large enough effect in the repeat runs; inconclusive = weak or mixed curves, or effect the other way; inactive = no such curve, though single readings can be large or run the other way.
Test: qHTS assay to identify small molecule antagonists of the estrogen related receptor signaling pathway with the pleiotropic PPARgamma coactivator (PGC) from Tox21 10K library (AID 1224841; call rule not given here; note: actives are mostly falling curves and most rising ones were filed inactive; nearly all actives have a fitted effect of over 50% in size)
Conditions: PGC/ERR reporter cell line, ONE-Glo luciferase, 18 h; series mostly up to 92.4 µM
Method in brief: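 Antagonism in this quantitative HTS is taken from loss of luciferase signal in PGC/ERR cells. Cells (2,000/well) are treated with compounds in DMSO after a 6 h settling period and read by One-Glo luminescence after 18 h.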

| SMILES | Potency |
| --- | --- |
| O=C(O)CNC(=O)c1ccc([N+](=O)[O-])cc1 | inactive |
| Cn1cc(S(C)=O)c(=O)c2ccc(F)cc21 (centres undefined) | inactive |
| C=CCOCC(CC)(CO)COCC=C | inactive |
| CC(=O)Nc1ccc(S(N)(=O)=O)cc1 | inactive |
| CCCCCCCCS(=O)(=O)Cl | inactive |
| C=C[Si](OC(=C)C)(OC(=C)C)OC(=C)C | inactive |
| CC/C=C\CC/C=C/CO | inactive |
| CN1CCCC1 | inactive |
| O=c1cc(CO)occ1O | inactive |
| CC(=O)CC(C)C | inactive |
| COc1ccc2c(c1)CCCC2=O | inactive |
| NC(CSCC(=O)O)C(=O)O (centres undefined) | inactive |
| Cc1cnc(NS(=O)(=O)c2ccc(N)cc2)nc1 | inactive |
| CC(=O)N(CC(O)CO)c1c(I)c(C(=O)NCCO)c(I)c(C(=O)NCC(O)CO)c1I (centres undefined) | inactive |
| C/C=C(\C)C#N | inactive |
| COC(=O)CCSCCC(=O)OC | inactive |
| CN(C)CCCSc1ccccc1NC(=O)/C=C/c1ccccc1 | inactive |
| N=C(N)c1ccc(OCCCOc2ccc(C(=N)N)cc2)cc1 | inactive |
| CCC=O | inactive |
| Nc1ccccc1S(=O)(=O)O | inactive |
| C[C@H]1C[C@@H](O)CC(C)(C)C1 | inactive |
| CC/C=C\CCOC(C)=O | inactive |

Test: qHTS assay to identify small molecule agonists of the estrogen related receptor signaling pathway with the pleiotropic PPARgamma coactivator (PGC) from Tox21 10K library (AID 1224842); note: nearly all actives have a fitted effect of over 15% in size
Conditions: PGC/ERR reporter cell line, luciferase ONE-Glo, 18 h; series mostly up to 92.4 µM
Method in brief: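 PGC/ERR reporter cell line, 2,000 cells per well, incubated 6 h at 37 C before 23 nL compound in DMSO was added. After 18 h at 37 C, One-Glo luminescence read following 30 min at room temperature.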

| SMILES | outcome |
| --- | --- |
| O=C(O)CNC(=O)c1ccc([N+](=O)[O-])cc1 | inactive |
| Cn1cc(S(C)=O)c(=O)c2ccc(F)cc21 (centres undefined) | inactive |
| C=CCOCC(CC)(CO)COCC=C | inactive |
| CC(=O)Nc1ccc(S(N)(=O)=O)cc1 | inactive |
| CCCCCCCCS(=O)(=O)Cl | inactive |
| C=C[Si](OC(=C)C)(OC(=C)C)OC(=C)C | inactive |
| CC/C=C\CC/C=C/CO | inactive |
| CN1CCCC1 | inactive |
| O=c1cc(CO)occ1O | inactive |
| CC(=O)CC(C)C | inactive |
| COc1ccc2c(c1)CCCC2=O | inactive |
| NC(CSCC(=O)O)C(=O)O (centres undefined) | inactive |
| Cc1cnc(NS(=O)(=O)c2ccc(N)cc2)nc1 | inactive |
| CC(=O)N(CC(O)CO)c1c(I)c(C(=O)NCCO)c(I)c(C(=O)NCC(O)CO)c1I (centres undefined) | inactive |
| C/C=C(\C)C#N | inactive |
| COC(=O)CCSCCC(=O)OC | inactive |
| CN(C)CCCSc1ccccc1NC(=O)/C=C/c1ccccc1 | inactive |
| N=C(N)c1ccc(OCCCOc2ccc(C(=N)N)cc2)cc1 | inactive |
| CCC=O | inactive |
| Nc1ccccc1S(=O)(=O)O | inactive |
| C[C@H]1C[C@@H](O)CC(C)(C)C1 | inactive |
| CC/C=C\CCOC(C)=O | inactive |
